From PubChem BioAssay AID434989 (The Scripps Research Institute Molecular Screening Center, 2010) come the findings set out here.

Hit rate of the full screen: of about 330,000 compounds, about 1,400 (0.42%) were called active. What follows is part of a selection rich in actives, with near analogues and random picks from the rest. Unmarked numbers belong to inactive results.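 Rule for the calls: active = inhibition above its plate's threshold, mean inhibition of all tested compounds on the plate plus 3 SD (cut at about 37% in these data); inactive = the rest.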

The target of the assay is Orexin/Hypocretin receptor type 1 (Homo sapiens) (UniProt O43613). Kind of assay: blockers of orexin-A calcium signaling via HCRTR1 – fluorescence, CHO/OX1R cells, Fluo-8 calcium, primary screen (AID 434989).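 Note: 0% = orexin A challenge wells and 100% = SB-334867-A antagonist wells.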 The following applies: Fluo-8 calcium fluorescence, at 5 µM, hits give high values.
Sequence of Orexin/Hypocretin receptor type 1 (Homo sapiens) (O43613 whole entry, looked up): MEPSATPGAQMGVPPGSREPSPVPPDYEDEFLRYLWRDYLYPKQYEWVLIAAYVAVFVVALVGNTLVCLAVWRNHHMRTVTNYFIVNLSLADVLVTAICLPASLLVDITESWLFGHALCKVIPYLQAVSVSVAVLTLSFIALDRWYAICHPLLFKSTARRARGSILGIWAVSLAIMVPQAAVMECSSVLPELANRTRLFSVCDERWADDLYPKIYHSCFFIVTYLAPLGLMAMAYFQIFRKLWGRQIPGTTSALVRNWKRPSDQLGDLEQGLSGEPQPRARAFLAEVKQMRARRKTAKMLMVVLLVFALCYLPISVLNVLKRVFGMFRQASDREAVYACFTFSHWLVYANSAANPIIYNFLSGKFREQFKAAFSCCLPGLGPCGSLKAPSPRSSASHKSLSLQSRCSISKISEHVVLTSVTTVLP
As a reminder, the inhibition is the change of the read-out against control, counted positive when it falls. On to `Nc1ccc([N+](=O)[O-])cc1`, for which the inhibition is -2.36%. Next, `O=C1C2(Cl)C3(Cl)C4(Cl)C(Cl)(Cl)C5(Cl)C3(Cl)C1(Cl)C5(Cl)C24Cl` (stereo not given): 72.3% (active); `CC1=C(C(=O)Nc2ccccc2)SCCO1`: -6.61%; `Cc1ccc(C(C)C)c(OCC(=O)N2CCN(CC(=O)N3CCOCC3)CC2)c1`: 4.64%. On to `COc1cc2nc(N3CCN(C(=O)[C@@H]4CCCO4)CC3)nc(N)c2cc1OC`, for which the inhibition was 2.61%.

As for `Cc1ccc(Cn2nnnc2CN2CCC(n3nnc4ccccc43)CC2)cc1`, the inhibition is -21.8%. As to `O=C(N/N=C/c1c(O)n(C2CC2)c(=S)[nH]c1=O)c1ccccc1`, the inhibition was -22.4%. The value for `CC(C(=O)Nc1ccc(Cl)cc1Cl)N1CC=C(c2ccccc2)CC1` (stereo not given) was 50% (active); that for `CN1CCN(C(=S)SCC(=O)Nc2ccc(Cl)cc2C(=O)c2ccccc2)CC1` was -28.1%; that for `Cc1ccc(CN2CCCC(C(=O)c3ccc4c(c3)OCO4)C2)cc1C` (stereo not given) was -21.1%.
